Drawing on PubChem BioAssay AID1240 (Sanford-Burnham Center for Chemical Genomics, 2008), this text covers displacement for 65 compounds.

The campaign covered roughly 50,000 compounds. About 800 (1.6%) showed an effect of 50% or more. This excerpt belongs to a sample that is enriched for strong results.

Chain of Bcl-2-like protein 10 (Homo sapiens) (Q9HD36 whole entry, looked up): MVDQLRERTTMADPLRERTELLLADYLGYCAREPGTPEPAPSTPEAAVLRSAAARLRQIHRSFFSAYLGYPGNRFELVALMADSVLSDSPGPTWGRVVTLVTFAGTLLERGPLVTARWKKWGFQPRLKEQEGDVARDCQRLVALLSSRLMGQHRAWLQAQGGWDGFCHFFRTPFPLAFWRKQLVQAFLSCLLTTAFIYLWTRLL

This assay addresses Bcl-2-like protein 10 (Homo sapiens) (UniProt Q9HD36). Briefly: Phenotype converters, Bcl-B/TR3 peptide binding displacement, primary biochemical FP (AID 1240).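 Also: 0% = Bcl-B with tracer peptide and DMSO and 100% = tracer peptide lacking Bcl-B.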 The settings on record: GST-Bcl-B / FITC-TR3 peptide fluorescence polarization; stronger effect = higher value; compound at 3.75 mg/L. On the technique in general: Polarisation of emitted light reports the rotation of a fluorescent probe.
As for `COC(=O)c1ccccc1NC(=O)c1cc(-c2ccc(OC)cc2OC)nc2ccccc12`, the displacement stood at -3%.

Regarding `O=C(Cn1cc(/C=C2/C(=O)NC(=S)N(c3ccccc3)C2=O)c2ccccc21)Nc1ccccc1`, the displacement is 143%.

As for `CSc1nc(-c2ccccc2)nc2[nH]ccc(=O)c12`, the displacement stood at 110%. In the case of `COc1ccc(C2C(C(=O)OC(C)C)=C(C)N=c3s/c(=C/c4c[nH]c5ccccc45)c(=O)n32)cc1` (stereo not given), the displacement came out at 99.1%. Turning to `Cc1onc(-c2ccccc2Cl)c1C(=O)NC12CC3CC(CC(C3)C1)C2`, the displacement is 1%. With `O=C(NCCC(c1ccccc1)c1ccccc1)C(F)(F)F`, the displacement came out at -1.5%.

As for `Cc1ccc(-c2nc3ccccc3o2)cc1NC(=O)/C=C/c1cccc([N+](=O)[O-])c1`, the displacement turned out to be 74.2%.

In the case of `O=C(/C=C/c1ccc(-c2cccc([N+](=O)[O-])c2)o1)c1cc2ccccc2o1`, the displacement turned out to be 119%. The same measure for `O=C(Nc1ccc(Cl)c(Cl)c1)C(c1ccccc1)c1ccccc1`: 15.4%. In the case of `COc1ccc(NC(=O)c2c(NC(=O)c3ccccc3)sc3c2CCCC3)cc1`, the displacement amounted to 5.7%. Take `CCCCOC(=O)c1cccc(NC(=O)c2ccc(OC)cc2)c1`: the displacement is -3.1%. Take `COc1cc(/C=C2/C=C(c3ccccc3)OC2=O)ccc1C`: the displacement was found to be -4.5%. As to `COc1ccc(COCC(O)CN2CC(C)OC(C)C2)cc1OC` (stereo not given), the displacement was found to be 4%. For `CCOc1ccc(/C=C2\C(=O)NC(=O)N(c3ccccc3C)C2=O)cc1Cl` the value was 0.3%; for `O=C1/C(=C/c2ccc(-c3cc(Cl)ccc3Cl)o2)SC(=S)N1Cc1ccco1`, 14.1%. For `CCOC(=O)C1=C(O)/C(=C/c2ccc(N(C)C)cc2)SC1=Nc1ccc(F)cc1`, the displacement was 142%.

Turning to `Cc1cc([N+](=O)[O-])ccc1-c1ccc(C(=O)Nc2ccc3oc(-c4ccccc4)nc3c2)o1`, the displacement stood at 116%.

As for `COc1ccc(C(=O)N=Nc2c(O)[nH]c3c(C)cc([N+](=O)[O-])cc23)cc1`, the displacement worked out at 115%. As to `CCN(CC)c1ccc(/C=C2/C(=O)NN(c3ccc(C)cc3)C2=O)c(O)c1`, the displacement was 23.1%. For `COc1ccc2c(c1)C1C=CCC1C(C(=O)O)N2` (stereo not given), the displacement amounted to 150%. With `CC1=C(C(=O)OCCc2ccccc2)C(c2ccccc2OCc2ccccc2)C2=C(CCCC2=O)N1` (stereo not given), the displacement was -6%. Consider `CCOc1ccc(C2=C/C(=C/c3ccc(OC)cc3)C(=O)O2)cc1`, for which the displacement stood at -0.6%. Regarding `COc1cc(C(=O)Nc2nnc(CC(=O)NCc3ccccc3)s2)cc(OC)c1OC`, the displacement was -14%. For the compound `N#Cc1c(NCc2ccccc2)ccnc1SCc1ccccc1`, the displacement amounted to -4.8%.

Regarding `C#CCn1cc(/C=C2\C(=O)NC(=O)N(c3ccc(Br)c(C)c3)C2=O)c2ccccc21`, the displacement was 6.2%. As to `O=C(c1ccccc1Cl)N1CCN(c2c(Cl)cccc2[N+](=O)[O-])CC1`, the displacement is 8.5%.

Take `CC(=O)C1=C(Nc2ccc(Br)cc2)CC(C)(O)C(C(C)=O)C1c1ccc(C)cc1` (stereo not given): the displacement stood at -4.9%.

For `Cc1ccc(NC(=S)NN2CCN(C)CC2)cc1`, the displacement is 5.2%. `CCc1ccccc1NC1=C(Cl)C(=O)N(c2ccc(C)cc2C)C1=O`: the displacement is 16.8%.

Take `COc1ccc(C2Nc3ccccc3C(=O)N2Cc2ccccc2)cc1Cn1nc(C)c(Br)c1C` (stereo not given): the displacement was 15.4%. `O=C(c1ccccc1)N1CCCC2CCCCC21` (stereo not given): the displacement is 1.6%. Consider `COc1ccccc1/C=C1/C(=O)NC(=O)N(c2ccccc2OC)C1=O`, for which the displacement worked out at -2.3%. On to `COc1ccc(OCC(O)Cn2c(C)nc3ccccc32)cc1` (stereo not given), for which the displacement turned out to be -22.4%. In the case of `Nn1c(Nc2ccccc2)nc2ccccc2c1=O`, the displacement was -15.5%. For `COC(=O)CSc1nnc2n(-c3ccc(OC)cc3)c(=O)c3c4c(sc3n12)CCCC4` the value was 5.6%. For `NC1=NC(=O)/C(=C/c2ccc(-c3ccc([N+](=O)[O-])cc3Br)o2)S1` the value was -5.3%. As for `Cc1ccc(NC(=O)c2cccc(C(=O)Nc3ccc(C)c(C)c3)c2)cc1C`, the displacement is -0.1%. In the case of `Cc1ccc2c(c1)NC(c1ccc(F)cc1)C1=C(CC(C)(C)CC1=O)N2` (stereo not given), the displacement came out at 17.8%. Consider `Cc1onc(-c2c(Cl)cccc2Cl)c1C(=O)N1CCN(Cc2ccccc2)CC1`, for which the displacement came to 0.2%. With `O=C1CS/C(=N/N=C/c2ccc(-c3ccc([N+](=O)[O-])cc3)o2)N1`, the displacement was found to be 41.1%. For the compound `C/C(=N\NC(=O)c1ccccn1)c1ccc(F)cc1`, the displacement was -18.6%. In the case of `O=c1c2ccccc2nc(SCc2ccccc2)n1Cc1ccccc1`, the displacement is -0.7%.

Regarding `Cc1ccc(N2NC(=O)/C(=C/C=C/c3ccccc3)C2=O)cc1C`, the displacement turned out to be 8.4%.

With `O=c1nc(/C=C/c2cccc3ccccc23)cc(C(F)(F)F)[nH]1`, the displacement was 49.7%. Consider `O=C(CCN1C(=O)/C(=C\c2cccs2)SC1=S)Nc1ccccc1C(=O)O`, for which the displacement was 19.8%.

In the case of `COc1cccc(C2C(C(=O)Nc3ccccc3)=C(C)N=c3s/c(=C\c4sccc4C)c(=O)n32)c1` (stereo not given), the displacement is 46.7%. For `Cc1cc(C)cc(OCC(=O)N2CCN(c3ccc([N+](=O)[O-])cc3)CC2)c1`, the displacement is -3.5%. `Cc1ccc2c(c1)C1C=CCC1C(c1ccccc1[N+](=O)[O-])N2` (stereo not given): the displacement was 6.9%. The same measure for `COc1ccc(C/C(N)=N/OC(=O)c2cccs2)cc1`: 8.1%; for `O=C(NCc1ccccn1)C(=O)N/N=C/c1ccccc1C(F)(F)F`: -19.3%. As to `CCN(CC)CCCCOc1ccc(Cl)cc1C`, the displacement is -7.4%. In the case of `COc1ccccc1N=Cc1c(O)c(C(=O)Nc2ccccc2)cc2ccccc12`, the displacement is 105%. For `O=C1C(=Cc2ccccc2)C(=O)c2ccccc21` the value was 17.6%; for `Cc1cccc(NC(=O)CN(c2ccc(C(C)C)cc2)S(=O)(=O)c2ccccc2)c1`, 2.4%; for `CC1(C)Nc2ccccc2N(CCC(=O)N2CCOCC2)C1=O`, 9%.

Take `CC1(C)NN(c2ccccc2)C(=S)N1c1ccccc1`: the displacement came to 9.6%.

As for `O=C(O)CCCN1C(=O)/C(=C\c2ccc(-c3cccc([N+](=O)[O-])c3)o2)SC1=S`, the displacement came to 59%. For `COC(=O)c1cc(N=NC2=C(O)CC(C)(C)CC2=O)cc(C(=O)OC)c1` the value was -7.3%. As to `CC(C)C1=NN2C(=N)/C(=C/c3ccc(-c4cccc([N+](=O)[O-])c4)o3)C(=O)N=C2S1`, the displacement came out at 173%. On to `COc1ccc(N=Cc2c(O)n(-c3ccccc3OC)c(=O)[nH]c2=O)cc1`, for which the displacement is 9.4%.

Regarding `CCOC(=O)c1c(NC(=O)COc2c(C)cc(C)cc2C)sc(C(=O)Nc2ccccc2)c1C`, the displacement is 13.1%. Take `Cc1ccsc1/C=C1\SC(N2CCN(C)CC2)=NC1=O`: the displacement was 3%. Consider `O=C(Oc1ccccc1C(=S)N1CCOCC1)c1cccc([N+](=O)[O-])c1`, for which the displacement was determined as 10.7%. The same measure for `CN(C)c1ccc(N/C(N)=N/c2nc(C(F)(F)F)cc(=O)[nH]2)cc1`: -5.8%; for `COc1ccc(NC(=O)/C(=C\c2ccccc2OC)NC(=O)c2ccccc2OC)cc1`: 3%.
